Source: PubChem BioAssay (Tox21)
Records with an inconclusive call do not appear. Unmarked numbers belong to inactive results. The source made the active and inactive calls. Calls come from the whole dose curve; as a rule, active = well fitted activation curve with a large enough effect in the repeat runs; inconclusive = weak or mixed curves; inactive = flat fitted curve, though single readings scatter.

Assay: A CellTox Green Cytotoxicity Assay to monitor cytotoxicity in HEK293 cells - 16 hour (AID 1224888); note: nearly all actives have a fitted effect of over 35% in size
Conditions: CellTox Green fluorescence; series mostly up to 76.8 µM; activity change: at the top concentration
Text: National Center for Advancing Translational Sciences [NCATS]
NIH Chemical Genomics Center [NCGC]
U.S. Environmental Protection Agency [EPA]
National Institutes of Environmental Health Sciences [NIEHS]
National Toxicology Program [NTP]
Cell-based models are critical for drug discovery. Determining the natural cytotoxic effects resulting from test compounds is an essential research activity. A CellTox Green Cytotoxicity Assay to monitor cytotoxicity in real time of continues cell culture during 40 hours of the compound treatment was used to screen Tox21 10K library compounds in Hek293 cells. CellTox Green Cytotoxicity Assay is a nonlytic, homogeneous, biofluorescent method to measure cytotoxicity in cell culture after experimental manipulation. The assay system uses a proprietary asymmetric cyanine dye that is excluded from viable cells but preferentially stains the dead cell's DNA. […] Viable cells produce no appreciable increases in fluorescence. Therefore, the fluorescence signal produced by the binding interaction with dead cell DNA is proportional to cytotoxicity.
The mixture of Hek293 cell suspension and reagents were dispensed at 600cells/6 ul/well in 1536-well tissue culture treated black solid bottom plates using a Multidrop dispenser. After the assay plates were incubated at a 37 C/5% CO2 incubator for 5 hours, 23 nL of compounds dissolved in DMSO, positive and negative controls was transferred to the assay plate by a pintool work station. The plates were incubated at 37 C for 40 hours. The fluorescence intensity were measured at 0h, 8h, 16h, 24h, 32h and 40h time points using ViewLux plate reader during compound treatment.
% is set by controls: 0 for no effect and ±100 for the full control effect; potency is the fitted concentration of half-maximal effect.

| Compound | activity change | Potency |
| --- | --- | --- |
| O=S(O)CO | 11.8% | – |
| CC(NC(CCc1ccccc1)C(=O)O)C(=O)N1C(=O)N(C)CC1C(=O)O (stereo not given) | -10.1% [at 35.3 µM, stronger effect = higher value] | – |
| Cc1cccc(C)c1NC(=O)C(C)N (stereo not given) | – | 19 µM (active) |
| CCCCCCCCCCCCCCCCC | 0.431% | – |
| Cc1c(O)cccc1O | 0.333% | – |
| CC(C)c1cc2c(cc1S(=O)(=O)O)[C@@]1(C)CCC[C@@](C)(C(=O)O)[C@@H]1CC2 | -11.6% [at 35.3 µM, stronger effect = higher value] | – |
| Nc1cc(=O)[nH]c(N)n1 | -1.67% [at 35.3 µM, stronger effect = higher value] | – |
| CCCCCSCCCCC | -10.6% | – |
| Brc1c(NC2=NCCN2)ccc2nccnc12 | -12% [at 35.3 µM, stronger effect = higher value] | – |
| C=CCCCCCCCCC=O | -9.29% | – |
| CC1(C)CO[C@@H](CC(=O)O)CN1 | -7.9% [at 35.3 µM, stronger effect = higher value] | – |
| COc1nc(N)nc2c1ncn2[C@@H]1O[C@H](CO)[C@@H](O)[C@@H]1O | -24.1% [at 35.3 µM, stronger effect = higher value] | – |
| O=C1NC(=O)[C@@]2(CCOc3ccc(F)cc32)N1 | -6.19% [at 35.3 µM, stronger effect = higher value] | – |
| CC(=O)OCC(=O)[C@@]1(O)CC[C@H]2[C@@H]3CCC4=CC(=O)CC[C@]4(C)[C@H]3C(=O)C[C@@]21C | 2.27% [at 35.3 µM, stronger effect = higher value] | – |
| CC(C)(C)NCCNC(C)(C)C | 13.9% | – |
| O=C(O)CCCl | -10.5% | – |
| O=C(O)CN(CCOCCOCCN(CC(=O)O)CC(=O)O)CC(=O)O | 1.33% [at 0.29 µM, stronger effect = higher value] | – |
| O=C1CCCC(=O)C1 | -1.25% | – |
| COC(=O)C1=C(C)NC(C)=C(C(=O)OC)C1c1ccccc1[N+](=O)[O-] | 9.8% | – |
| CCC(C)C1CCCCC1=O (stereo not given) | -13% | – |

| Compound | activity change | Potency |
| --- | --- | --- |
| COC(C)(C)CCCC(C)CC=O (stereo not given) | 0.723% | – |
| Cc1cc2c(cc1S(N)(=O)=O)S(=O)(=O)CCC2 | -1.38% [at 35.3 µM, stronger effect = higher value] | – |
| CN(C(=O)c1c(O)c2ccccc2n(C)c1=O)c1ccccc1 | -5.1% [at 35.3 µM, stronger effect = higher value] | – |
| O=C(CCCN1CCC(O)(c2cccc(C(F)(F)F)c2)CC1)c1ccc(F)cc1 | -16.2% [at 35.3 µM, stronger effect = higher value] | – |
| CCCCOCCOCCOCCCC | -0.554% | – |
| CCOC(=O)c1ccc(C)cc1 | -0.645% | – |
| CCCCNC(=O)NCCCC | 0.553% | – |
| N[C@H]1CN(c2c(F)cc3c(=O)c(C(=O)O)cn(C4C[C@H]4F)c3c2Cl)CC12CC2 (stereo not given in full) | 1.55% [at 35.3 µM, stronger effect = higher value] | – |
| Cn1c(N)c(N=O)c(=O)n(C)c1=O | -16.6% | – |
| Nc1ccccc1S(=O)(=O)O | 4.1% | – |
| CCCN(CCC)CCc1cccc2c1CC(=O)N2 | -9.18% [at 35.3 µM, stronger effect = higher value] | – |
| O=C(O)Cc1ccc(CCNS(=O)(=O)c2ccc(Cl)cc2)cc1 | -7.1% [at 35.3 µM, stronger effect = higher value] | – |
| N=C(N)c1ccc2cc(OC(=O)c3ccc(N=C(N)N)cc3)ccc2c1 | 17.1% [at 35.3 µM, stronger effect = higher value] | – |
| CO/N=C(/C(=O)N[C@@H]1C(=O)N2C(C(=O)OCOC(=O)C(C)(C)C)=C(C)CS[C@H]12)c1csc(N)n1 | -5.67% [at 35.3 µM, stronger effect = higher value] | – |
| CN(C)CCCNCCCN(C)C | -2.21% | – |
| C1OCOCO1 | -1.09% | – |
| CCO[Si](CCC1CCC2OC2C1)(OCC)OCC (stereo not given) | -2.03% | – |
| Cc1c(NC(C)C)c(=O)n(-c2ccccc2)n1C | -1.04% [at 35.3 µM, stronger effect = higher value] | – |
| CN1C(=O)N(C)C(O)C1O (stereo not given) | 4.97% | – |
| CC(C)(C)c1nnc(NS(=O)(=O)c2ccccc2)s1 | -4.89% [at 35.3 µM, stronger effect = higher value] | – |
